From PubChem BioAssay
APOBEC3G inh: blocks human APOBEC3G single-stranded DNA deamination | Q9HC16 | recombinant A3G, ssDNA deamination FAM/TAMRA fluorescence | inhibition, % at 20 µM | 330,000 tested, 0.28% active | AID 493012;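 active means inhibition of at least 40% at 20 µM, with no more than 30% in the related APOBEC3A deaminase screen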
Target sequence (Q9HC16 whole entry, looked up): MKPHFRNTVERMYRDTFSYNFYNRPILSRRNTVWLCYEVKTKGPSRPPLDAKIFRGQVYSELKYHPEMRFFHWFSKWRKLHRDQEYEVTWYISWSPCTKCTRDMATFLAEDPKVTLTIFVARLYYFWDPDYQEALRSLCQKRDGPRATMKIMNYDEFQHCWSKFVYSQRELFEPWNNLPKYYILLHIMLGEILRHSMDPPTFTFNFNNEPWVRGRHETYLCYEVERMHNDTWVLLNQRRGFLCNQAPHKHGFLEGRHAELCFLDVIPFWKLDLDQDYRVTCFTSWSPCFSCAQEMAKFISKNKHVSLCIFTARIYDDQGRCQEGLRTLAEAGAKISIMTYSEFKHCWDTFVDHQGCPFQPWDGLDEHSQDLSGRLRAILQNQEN
NadD inh: blocks S. aureus nicotinate mononucleotide adenylyltransferase; inhibition, % at 20 µM; 360,000 tested, 0.78% active; purified NadD enzyme, colorimetric absorbance read-out; in the data active means inhibition above about 26%
Cardio protect: protects H9c2 cardiomyocytes from peroxide injury. 360,000 tested, 0.63% active. protection from H2O2 cell death, % at 20 µM. AID 588492. H2O2 injury protection, ATPLite, 2 h;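 active means compounds giving at least 50% protection of heart cells from peroxide-induced death in the single-dose screen, raw or plate-pattern-corrected value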
TAG inh: triacylglycerol accumulation inhibition | H9c2 cells, Nile Red lipid (TAG) fluorescence; cells loaded with 200 µM oleic acid | inhibition, % at 12.5 µM | 230,000 tested, 0.66% active;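 active means pattern-corrected inhibition of lipid staining of at least 50% with the nuclear-stain viability signal not falling by more than 50%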
A3A deaminase: inhibitors of human APOBEC3A DNA deaminase. recombinant A3A, FAM/TAMRA ssDNA deamination fluorescence. inhibition, % at 20 µM. 330,000 tested, 0.41% active. AID 493011;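 active means at least 40% inhibition at 20 µM here, with at most 30% in a related deaminase screen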
PfG6PD inh: PfG6PD (Plasmodium falciparum) enzyme inhibition; 350,000 tested, 0.78% active; PfGluPho enzyme, NADPH resazurin-diaphorase fluorescence; inhibition, % at 20 µM;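 active means inhibition reaching at least a set limit at 20 µM in the primary screen, cut at about 59% in these data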
PfG6PD confirm: PfG6PD inhibition, single-dose confirmed; shares compounds with PfG6PD inh; recombinant PfGluPho, NADPH-diaphorase-resazurin fluorescence; inhibition, % at 20 µM; 2,400 tested, 34% active;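 active means inhibition of at least 50% at 20 µM in any single replicate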
Diaph ctr 10uM: diaphorase inhibition or oxidation at 10 uM NADPH. diaphorase-coupled resazurin reduction, fluorescence, NADPH 10 uM. inhibition, % at 20 µM. 820 tested, 39% active. shares compounds with PfG6PD inh;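 active means average inhibition reaching 50% or more with the compound at 20 µM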;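 further: resorufin red fluorescence formed as diaphorase reduces resazurin using NADPH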
Diaph ctr 30uM: counter-screen for P. falciparum G6PD inhibitors: diaphorase inhibitors, oxidizers; shares compounds with PfG6PD inh; Diaphorase/resazurin coupled assay, resorufin fluorescence, 30 uM NADPH; inhibition, % at 20 µM; 820 tested, 29% active; AID 504863;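 active means inhibition averaging 50% or more, tested at 20 µM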
Numbers stand for hits; . = inactive; / = no result shown. An excerpt weighted towards active compounds, which were near 2.9% of everything screened.

SMILES	APOBEC3G inh	NadD inh	Cardio protect	TAG inh	A3A deaminase	PfG6PD inh	PfG6PD confirm	others
O=C(Nc1ccccc1C(=O)Nc1nnc(C(F)(F)F)s1)c1ccccc1	.	.	.	.	.	74.4	.
CC1=C(C(=O)N2CCOCC2)CC(CC(=O)NCCCN(C)C)C(=O)N1CCCN1CCCC1=O (stereo unspecified)	/	.	/	/	/	/	/
COc1ccc(-c2cc3ccccc3cn2)cc1	.	.	.	.	.	59	.
CCc1ccc(NC(=O)C2C3CCC(O3)C2C(=O)O)cc1 (stereo unspecified)	.	.	.	.	.	.	/
Cc1ccc(-c2csc(N)n2)cc1	/	.	.	.	/	.	/
COc1cc(/C=C/C(=O)N2CCCN(C(=O)/C=C/c3cc(OC)c(OC)c(OC)c3)CC2)cc(OC)c1OC	.	.	.	/	.	.	/
Oc1cc(-n2cccn2)c(O)cc1-n1cccn1	/	.	.	/	/	102.1	86.5	Diaph ctr 10uM=.;Diaph ctr 30uM=.
Cc1ccc(C(=O)Nc2scc(-c3ccccc3)c2C(=O)O)cc1	.	.	.	.	.	105.0	.
COc1cc(C)c(NC(=S)Nc2ccc(Cl)c(Cl)c2)cc1OC	.	.	.	/	.	.	/
CCCCn1c(SCC(=O)c2ccc3c(c2)NC(=O)CO3)nc2cc(S(N)(=O)=O)ccc21	.	.	.	.	.	60.6	.
Cc1ccc(NC(=O)CSC(C)c2nc3ccccc3c(=O)[nH]2)cc1 (stereo unspecified)	.	.	.	.	.	.	/
CCc1cc(-c2n[nH]c(C)c2-c2nc(C)cs2)c(O)cc1OC	.	.	.	.	.	69	.
Cc1ccc2nc(Cl)c(/C=N/Nc3ccc(C(=O)O)cc3)cc2c1	.	.	.	.	.	60	.
Clc1ccc2nc(SCc3nnc(-c4ccccc4)o3)[nH]c2c1	.	.	.	/	.	113.0	.
Oc1ccc(N2CCN(c3ncnc4sc(-c5ccccc5)cc34)CC2)cc1	/	.	.	.	/	72	.
COc1ccc2nc(C)cc(SCC(=O)N/N=C/c3c(OC)ccc4ccccc34)c2c1	/	.	.	/	/	.	/
Brc1ccccc1OCCCN1CCCCCC1	.	.	.	.	.	.	/
CC(OC(=O)CCN=C1NS(=O)(=O)c2ccccc21)C(=O)Nc1ccc(N(C)C)cc1 (stereo unspecified)	.	.	.	.	.	70.3	.
O=C(Cn1nc(-c2ccccc2)c2ccccc2c1=O)NCCO	.	.	.	/	.	.	/
CC1(OC(=O)C2CCCC2)C(=O)C=C2C=C(c3ccsc3)N(CCCCO)C=C2C1=O (stereo unspecified)	.	.	.	.	.	65.8	.
Cc1ccccc1C(=O)OCC(=O)Nc1cccc(S(=O)(=O)NC2=NCCC2)c1	.	.	.	.	.	.	/
CN(C)c1ccc(NC(=O)c2cc3c(=O)n4ccccc4nc3n2C)cc1	.	.	.	.	.	61.6	.
C=C1CN(CC(=O)OC)S(=O)(=O)c2ccccc21	.	.	.	.	.	.	/
COc1cc2c(C#N)c(N3CCCC3)nc(N)c2c(N)n1	.	.	.	.	.	.	/
O=C(Nc1cccc(C(=O)O)c1)/C(=C/c1ccc([N+](=O)[O-])cc1)NC(=O)c1ccccc1	.	.	.	.	.	.	/
